{
  "source": "ChEMBL document CHEMBL2218924",
  "about": "“A broad activity screen in support of a chemogenomic map for kinase signalling research and drug discovery” (Biochem J, 2013)",
  "key": {"[1]": {"biological_target": "T1, Ephrin type-A receptor 3 (Homo sapiens) (UniProt P29320)", "T1 sequence (whole entry)": "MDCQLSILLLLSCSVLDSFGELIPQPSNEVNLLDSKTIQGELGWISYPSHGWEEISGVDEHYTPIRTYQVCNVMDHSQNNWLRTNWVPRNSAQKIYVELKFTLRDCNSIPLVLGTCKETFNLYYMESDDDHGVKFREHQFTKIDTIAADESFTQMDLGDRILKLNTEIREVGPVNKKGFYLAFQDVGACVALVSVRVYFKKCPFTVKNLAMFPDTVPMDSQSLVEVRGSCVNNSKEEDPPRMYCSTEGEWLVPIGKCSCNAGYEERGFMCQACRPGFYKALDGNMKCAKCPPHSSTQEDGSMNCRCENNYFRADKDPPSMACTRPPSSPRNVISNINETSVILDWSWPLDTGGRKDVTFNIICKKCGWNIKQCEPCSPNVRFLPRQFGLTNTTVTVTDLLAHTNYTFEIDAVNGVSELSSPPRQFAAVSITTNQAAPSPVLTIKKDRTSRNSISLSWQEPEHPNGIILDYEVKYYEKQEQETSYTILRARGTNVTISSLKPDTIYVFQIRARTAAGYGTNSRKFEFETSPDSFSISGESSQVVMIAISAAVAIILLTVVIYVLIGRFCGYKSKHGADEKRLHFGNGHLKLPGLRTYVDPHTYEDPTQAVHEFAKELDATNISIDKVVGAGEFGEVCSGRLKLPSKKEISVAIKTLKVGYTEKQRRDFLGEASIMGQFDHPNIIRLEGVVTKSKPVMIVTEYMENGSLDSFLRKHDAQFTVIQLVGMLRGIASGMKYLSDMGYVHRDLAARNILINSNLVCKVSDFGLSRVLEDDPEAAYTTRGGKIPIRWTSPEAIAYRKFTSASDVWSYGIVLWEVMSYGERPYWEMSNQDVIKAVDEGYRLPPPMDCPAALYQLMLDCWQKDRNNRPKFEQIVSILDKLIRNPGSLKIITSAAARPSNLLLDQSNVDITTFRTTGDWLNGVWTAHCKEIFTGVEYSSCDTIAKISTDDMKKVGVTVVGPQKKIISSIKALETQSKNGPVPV", "conditions": "at 10 µM; call rule not given here"}, "[2]": {"biological_target": "Ephrin type-A receptor 4 (Homo sapiens) (UniProt P54764)", "sequence (P54764 whole entry)": "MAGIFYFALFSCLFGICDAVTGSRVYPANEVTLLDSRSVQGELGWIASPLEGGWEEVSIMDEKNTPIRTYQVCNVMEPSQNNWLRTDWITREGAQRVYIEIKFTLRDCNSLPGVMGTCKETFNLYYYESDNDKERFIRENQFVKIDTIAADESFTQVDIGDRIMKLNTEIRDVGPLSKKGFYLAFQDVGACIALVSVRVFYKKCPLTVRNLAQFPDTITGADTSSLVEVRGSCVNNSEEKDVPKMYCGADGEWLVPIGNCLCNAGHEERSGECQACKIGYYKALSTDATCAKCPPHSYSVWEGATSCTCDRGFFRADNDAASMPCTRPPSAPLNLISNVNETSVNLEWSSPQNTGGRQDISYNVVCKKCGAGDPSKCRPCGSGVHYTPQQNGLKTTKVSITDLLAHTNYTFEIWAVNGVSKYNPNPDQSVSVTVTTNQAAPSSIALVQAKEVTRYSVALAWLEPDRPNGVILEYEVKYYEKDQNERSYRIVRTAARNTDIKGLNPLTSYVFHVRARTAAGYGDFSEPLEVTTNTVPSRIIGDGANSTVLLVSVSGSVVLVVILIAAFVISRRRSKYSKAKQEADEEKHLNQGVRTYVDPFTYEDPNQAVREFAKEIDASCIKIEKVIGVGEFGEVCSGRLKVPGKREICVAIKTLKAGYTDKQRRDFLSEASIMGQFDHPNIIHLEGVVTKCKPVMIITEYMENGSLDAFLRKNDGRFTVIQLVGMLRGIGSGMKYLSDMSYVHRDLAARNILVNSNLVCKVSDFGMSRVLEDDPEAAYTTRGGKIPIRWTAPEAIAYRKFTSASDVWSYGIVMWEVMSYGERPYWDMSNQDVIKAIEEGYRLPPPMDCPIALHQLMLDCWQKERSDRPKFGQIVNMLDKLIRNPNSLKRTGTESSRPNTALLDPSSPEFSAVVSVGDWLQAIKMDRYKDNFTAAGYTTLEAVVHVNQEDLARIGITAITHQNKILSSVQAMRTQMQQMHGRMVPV", "conditions": "at 10 µM"}, "[3]": {"biological_target": "Ephrin type-A receptor 7 (Homo sapiens) (UniProt Q15375)", "sequence (Q15375 28-998 limits assumed)": "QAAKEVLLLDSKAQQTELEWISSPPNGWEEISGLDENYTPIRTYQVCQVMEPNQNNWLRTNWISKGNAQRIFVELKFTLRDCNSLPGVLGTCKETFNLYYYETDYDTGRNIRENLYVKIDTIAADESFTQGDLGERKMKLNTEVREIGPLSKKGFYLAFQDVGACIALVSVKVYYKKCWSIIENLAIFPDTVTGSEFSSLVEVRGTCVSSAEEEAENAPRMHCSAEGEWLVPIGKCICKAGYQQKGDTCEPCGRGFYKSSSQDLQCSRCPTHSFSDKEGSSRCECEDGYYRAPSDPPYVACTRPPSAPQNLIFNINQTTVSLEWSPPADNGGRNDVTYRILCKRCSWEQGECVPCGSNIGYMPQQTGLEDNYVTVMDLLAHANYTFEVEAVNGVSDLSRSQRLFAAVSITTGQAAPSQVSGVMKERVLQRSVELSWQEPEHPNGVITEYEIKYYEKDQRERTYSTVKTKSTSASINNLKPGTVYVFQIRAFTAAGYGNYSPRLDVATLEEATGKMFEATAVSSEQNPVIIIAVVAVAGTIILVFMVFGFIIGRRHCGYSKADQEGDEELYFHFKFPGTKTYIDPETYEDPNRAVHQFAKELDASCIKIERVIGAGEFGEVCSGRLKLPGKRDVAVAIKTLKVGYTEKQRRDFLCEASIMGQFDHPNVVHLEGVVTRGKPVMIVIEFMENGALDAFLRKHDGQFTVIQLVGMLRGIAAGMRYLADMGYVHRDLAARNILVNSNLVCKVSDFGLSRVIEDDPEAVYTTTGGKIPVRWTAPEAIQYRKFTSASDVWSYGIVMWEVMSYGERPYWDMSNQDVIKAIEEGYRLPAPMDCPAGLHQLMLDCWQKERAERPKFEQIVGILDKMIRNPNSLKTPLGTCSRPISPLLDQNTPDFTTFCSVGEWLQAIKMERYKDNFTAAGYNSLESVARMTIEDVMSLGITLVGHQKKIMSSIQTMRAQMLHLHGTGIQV", "conditions": "at 1 µM"}, "[4]": {"biological_target": "Ephrin type-A receptor 7 (Homo sapiens) (UniProt Q15375)", "conditions": "at 10 µM"}, "[5]": {"biological_target": "T2, Ephrin type-A receptor 8 (Homo sapiens) (UniProt P29322)", "T2 sequence (whole entry)": "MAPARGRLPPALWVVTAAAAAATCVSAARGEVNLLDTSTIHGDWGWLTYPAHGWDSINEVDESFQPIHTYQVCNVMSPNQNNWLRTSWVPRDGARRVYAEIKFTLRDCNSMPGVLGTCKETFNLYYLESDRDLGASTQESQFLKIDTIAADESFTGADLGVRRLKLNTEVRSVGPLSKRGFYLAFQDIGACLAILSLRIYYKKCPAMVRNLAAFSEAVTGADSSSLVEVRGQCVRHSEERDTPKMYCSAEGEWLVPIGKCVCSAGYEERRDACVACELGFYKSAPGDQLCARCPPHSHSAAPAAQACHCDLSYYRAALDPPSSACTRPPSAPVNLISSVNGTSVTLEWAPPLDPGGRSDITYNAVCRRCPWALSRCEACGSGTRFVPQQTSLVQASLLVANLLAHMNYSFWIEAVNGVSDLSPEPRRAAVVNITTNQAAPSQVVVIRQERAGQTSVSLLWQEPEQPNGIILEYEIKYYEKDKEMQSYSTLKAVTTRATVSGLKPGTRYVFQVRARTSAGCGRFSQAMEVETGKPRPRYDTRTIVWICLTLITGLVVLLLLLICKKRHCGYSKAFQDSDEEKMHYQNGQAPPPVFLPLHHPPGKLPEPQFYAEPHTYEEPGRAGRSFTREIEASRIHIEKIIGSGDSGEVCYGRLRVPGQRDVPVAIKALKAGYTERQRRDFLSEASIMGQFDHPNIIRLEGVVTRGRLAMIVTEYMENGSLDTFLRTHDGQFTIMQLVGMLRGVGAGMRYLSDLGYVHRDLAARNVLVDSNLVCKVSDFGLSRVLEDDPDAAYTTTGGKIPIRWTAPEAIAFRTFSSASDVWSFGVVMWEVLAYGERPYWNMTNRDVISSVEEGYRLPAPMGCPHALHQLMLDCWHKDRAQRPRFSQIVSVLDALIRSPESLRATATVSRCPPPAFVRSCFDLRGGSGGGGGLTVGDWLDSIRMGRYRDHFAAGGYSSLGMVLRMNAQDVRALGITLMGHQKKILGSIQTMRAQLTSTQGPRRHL", "conditions": "at 1 µM"}, "[6]": {"biological_target": "T2, Ephrin type-A receptor 8 (Homo sapiens)", "conditions": "at 10 µM"}, "[7]": {"biological_target": "T3, Ephrin type-B receptor 1 (Homo sapiens) (UniProt P54762)", "T3 sequence (whole entry)": "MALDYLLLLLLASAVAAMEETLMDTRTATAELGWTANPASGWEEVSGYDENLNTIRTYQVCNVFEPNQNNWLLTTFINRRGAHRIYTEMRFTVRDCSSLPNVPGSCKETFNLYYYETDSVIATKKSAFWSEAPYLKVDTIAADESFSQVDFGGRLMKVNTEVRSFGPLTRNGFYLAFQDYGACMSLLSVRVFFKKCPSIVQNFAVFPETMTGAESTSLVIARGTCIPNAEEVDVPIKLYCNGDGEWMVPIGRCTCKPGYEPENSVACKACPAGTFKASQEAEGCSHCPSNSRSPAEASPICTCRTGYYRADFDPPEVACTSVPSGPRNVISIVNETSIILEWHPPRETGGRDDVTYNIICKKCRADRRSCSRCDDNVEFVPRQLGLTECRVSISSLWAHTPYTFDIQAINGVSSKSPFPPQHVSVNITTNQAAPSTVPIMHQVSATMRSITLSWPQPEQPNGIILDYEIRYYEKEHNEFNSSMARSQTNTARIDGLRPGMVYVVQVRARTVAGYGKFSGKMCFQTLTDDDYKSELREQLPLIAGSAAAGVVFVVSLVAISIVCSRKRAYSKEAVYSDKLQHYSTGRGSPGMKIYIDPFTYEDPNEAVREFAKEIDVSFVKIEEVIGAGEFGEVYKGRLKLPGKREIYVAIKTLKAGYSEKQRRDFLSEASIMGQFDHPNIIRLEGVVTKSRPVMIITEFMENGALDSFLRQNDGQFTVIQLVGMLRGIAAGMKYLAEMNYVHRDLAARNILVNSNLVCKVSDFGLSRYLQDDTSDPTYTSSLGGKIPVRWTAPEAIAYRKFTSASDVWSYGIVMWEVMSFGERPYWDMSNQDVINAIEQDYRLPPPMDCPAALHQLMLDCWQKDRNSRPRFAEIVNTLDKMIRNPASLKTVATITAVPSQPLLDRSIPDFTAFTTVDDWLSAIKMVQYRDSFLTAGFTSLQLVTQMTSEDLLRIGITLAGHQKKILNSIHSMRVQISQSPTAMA", "conditions": "at 1 µM"}, "[8]": {"biological_target": "T3, Ephrin type-B receptor 1 (Homo sapiens)", "conditions": "at 10 µM"}, "[9]": {"biological_target": "T4, Ephrin type-B receptor 3 (Homo sapiens) (UniProt P54753)", "T4 sequence (whole entry)": "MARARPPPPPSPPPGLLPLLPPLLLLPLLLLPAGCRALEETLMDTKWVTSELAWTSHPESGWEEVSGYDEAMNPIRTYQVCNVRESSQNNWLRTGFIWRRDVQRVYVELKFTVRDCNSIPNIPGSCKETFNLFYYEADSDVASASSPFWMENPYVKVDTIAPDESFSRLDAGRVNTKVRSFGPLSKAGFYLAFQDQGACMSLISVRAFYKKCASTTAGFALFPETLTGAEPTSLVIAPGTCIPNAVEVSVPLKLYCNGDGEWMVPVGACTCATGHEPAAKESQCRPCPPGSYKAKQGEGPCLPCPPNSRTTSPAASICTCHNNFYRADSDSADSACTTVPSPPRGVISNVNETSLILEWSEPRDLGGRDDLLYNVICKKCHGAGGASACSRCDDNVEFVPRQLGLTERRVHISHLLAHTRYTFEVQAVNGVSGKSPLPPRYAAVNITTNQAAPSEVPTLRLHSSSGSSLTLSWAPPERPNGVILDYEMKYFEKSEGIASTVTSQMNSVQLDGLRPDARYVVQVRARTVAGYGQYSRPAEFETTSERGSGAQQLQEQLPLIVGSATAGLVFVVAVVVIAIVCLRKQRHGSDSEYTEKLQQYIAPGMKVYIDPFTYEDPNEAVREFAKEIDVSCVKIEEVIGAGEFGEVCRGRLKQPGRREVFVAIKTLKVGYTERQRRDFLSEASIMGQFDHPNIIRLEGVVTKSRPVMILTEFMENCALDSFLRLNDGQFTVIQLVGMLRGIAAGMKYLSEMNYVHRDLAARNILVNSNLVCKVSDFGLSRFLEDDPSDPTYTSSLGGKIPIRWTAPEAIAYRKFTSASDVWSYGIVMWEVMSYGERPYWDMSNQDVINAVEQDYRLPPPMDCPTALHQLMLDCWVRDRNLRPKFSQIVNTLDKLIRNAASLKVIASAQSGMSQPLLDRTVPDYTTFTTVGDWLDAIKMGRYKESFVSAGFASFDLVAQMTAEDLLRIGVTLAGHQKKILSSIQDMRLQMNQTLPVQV", "conditions": "at 1 µM"}, "[10]": {"biological_target": "T4, Ephrin type-B receptor 3 (Homo sapiens)", "conditions": "at 10 µM"}, "[11]": {"biological_target": "T5, Ephrin type-B receptor 4 (Homo sapiens) (UniProt P54760)", "T5 sequence (whole entry)": "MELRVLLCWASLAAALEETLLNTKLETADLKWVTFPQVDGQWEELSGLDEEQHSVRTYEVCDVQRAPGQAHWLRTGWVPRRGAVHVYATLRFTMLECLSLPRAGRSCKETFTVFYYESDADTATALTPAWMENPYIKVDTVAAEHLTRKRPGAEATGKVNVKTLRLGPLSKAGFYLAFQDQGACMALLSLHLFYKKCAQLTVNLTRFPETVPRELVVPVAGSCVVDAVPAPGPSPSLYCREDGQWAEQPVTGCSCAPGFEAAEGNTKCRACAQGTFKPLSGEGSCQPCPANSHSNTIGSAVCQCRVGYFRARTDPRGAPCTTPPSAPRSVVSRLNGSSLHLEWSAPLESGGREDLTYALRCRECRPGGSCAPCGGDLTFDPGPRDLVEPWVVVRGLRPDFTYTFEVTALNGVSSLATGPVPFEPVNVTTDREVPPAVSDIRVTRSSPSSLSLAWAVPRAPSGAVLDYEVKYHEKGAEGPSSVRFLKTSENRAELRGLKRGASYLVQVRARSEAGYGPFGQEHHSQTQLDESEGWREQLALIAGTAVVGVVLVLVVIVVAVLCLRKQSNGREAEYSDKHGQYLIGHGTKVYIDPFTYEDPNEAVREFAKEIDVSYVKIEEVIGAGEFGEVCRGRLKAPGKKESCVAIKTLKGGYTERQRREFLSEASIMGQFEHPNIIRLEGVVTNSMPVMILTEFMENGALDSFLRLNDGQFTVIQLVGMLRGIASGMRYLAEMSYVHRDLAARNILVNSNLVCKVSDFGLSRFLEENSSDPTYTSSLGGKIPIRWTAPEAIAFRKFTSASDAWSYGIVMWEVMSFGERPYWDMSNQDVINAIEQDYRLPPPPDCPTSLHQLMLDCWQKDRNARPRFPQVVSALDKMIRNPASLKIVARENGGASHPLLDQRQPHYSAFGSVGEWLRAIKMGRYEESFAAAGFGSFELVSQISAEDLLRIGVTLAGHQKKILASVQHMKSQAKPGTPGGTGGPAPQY", "conditions": "at 1 µM"}, "[12]": {"biological_target": "T5, Ephrin type-B receptor 4 (Homo sapiens)", "conditions": "at 10 µM"}, "[13]": {"biological_target": "Receptor tyrosine-protein kinase erbB-4 (Homo sapiens) (UniProt Q15303)", "sequence (Q15303 whole entry)": "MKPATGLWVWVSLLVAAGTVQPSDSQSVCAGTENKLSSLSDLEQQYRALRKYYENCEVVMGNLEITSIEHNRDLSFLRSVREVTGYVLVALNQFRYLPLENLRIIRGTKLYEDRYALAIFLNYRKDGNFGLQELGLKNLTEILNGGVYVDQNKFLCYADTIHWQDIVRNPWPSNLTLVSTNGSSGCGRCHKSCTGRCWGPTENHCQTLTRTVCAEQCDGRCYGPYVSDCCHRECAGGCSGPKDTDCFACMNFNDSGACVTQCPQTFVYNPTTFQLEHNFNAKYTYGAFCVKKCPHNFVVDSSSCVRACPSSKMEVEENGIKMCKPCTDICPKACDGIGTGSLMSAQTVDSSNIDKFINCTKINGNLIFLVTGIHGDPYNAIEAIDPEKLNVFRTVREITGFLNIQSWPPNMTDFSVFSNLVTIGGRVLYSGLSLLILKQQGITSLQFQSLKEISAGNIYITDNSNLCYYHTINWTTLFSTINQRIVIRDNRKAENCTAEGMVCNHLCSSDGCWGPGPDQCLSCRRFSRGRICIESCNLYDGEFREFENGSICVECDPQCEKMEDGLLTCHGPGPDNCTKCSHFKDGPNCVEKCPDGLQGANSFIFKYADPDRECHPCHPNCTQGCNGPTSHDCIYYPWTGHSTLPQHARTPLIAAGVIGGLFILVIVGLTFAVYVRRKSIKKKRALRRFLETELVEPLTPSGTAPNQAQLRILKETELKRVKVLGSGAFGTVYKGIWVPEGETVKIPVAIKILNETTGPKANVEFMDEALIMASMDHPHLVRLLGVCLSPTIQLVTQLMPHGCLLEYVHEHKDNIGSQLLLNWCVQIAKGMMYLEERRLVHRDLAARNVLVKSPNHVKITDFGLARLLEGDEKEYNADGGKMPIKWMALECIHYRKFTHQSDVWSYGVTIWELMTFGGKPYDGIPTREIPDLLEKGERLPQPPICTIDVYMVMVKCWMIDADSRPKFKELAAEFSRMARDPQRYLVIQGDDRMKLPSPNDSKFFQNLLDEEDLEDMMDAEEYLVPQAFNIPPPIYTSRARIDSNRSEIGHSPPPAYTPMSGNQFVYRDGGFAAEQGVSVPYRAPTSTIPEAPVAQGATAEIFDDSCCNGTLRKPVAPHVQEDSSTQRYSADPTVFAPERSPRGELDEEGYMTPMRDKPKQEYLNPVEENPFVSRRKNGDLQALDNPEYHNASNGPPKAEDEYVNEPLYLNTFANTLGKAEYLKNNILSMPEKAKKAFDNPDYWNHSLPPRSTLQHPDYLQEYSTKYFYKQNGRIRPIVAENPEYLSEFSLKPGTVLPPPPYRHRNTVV", "conditions": "at 1 µM"}, "[14]": {"biological_target": "Receptor tyrosine-protein kinase erbB-4 (Homo sapiens) (UniProt Q15303)", "conditions": "at 10 µM"}, "[15]": {"biological_target": "Focal adhesion kinase 1 (Homo sapiens) (UniProt Q05397)", "sequence (Q05397 2-1052 limits assumed)": "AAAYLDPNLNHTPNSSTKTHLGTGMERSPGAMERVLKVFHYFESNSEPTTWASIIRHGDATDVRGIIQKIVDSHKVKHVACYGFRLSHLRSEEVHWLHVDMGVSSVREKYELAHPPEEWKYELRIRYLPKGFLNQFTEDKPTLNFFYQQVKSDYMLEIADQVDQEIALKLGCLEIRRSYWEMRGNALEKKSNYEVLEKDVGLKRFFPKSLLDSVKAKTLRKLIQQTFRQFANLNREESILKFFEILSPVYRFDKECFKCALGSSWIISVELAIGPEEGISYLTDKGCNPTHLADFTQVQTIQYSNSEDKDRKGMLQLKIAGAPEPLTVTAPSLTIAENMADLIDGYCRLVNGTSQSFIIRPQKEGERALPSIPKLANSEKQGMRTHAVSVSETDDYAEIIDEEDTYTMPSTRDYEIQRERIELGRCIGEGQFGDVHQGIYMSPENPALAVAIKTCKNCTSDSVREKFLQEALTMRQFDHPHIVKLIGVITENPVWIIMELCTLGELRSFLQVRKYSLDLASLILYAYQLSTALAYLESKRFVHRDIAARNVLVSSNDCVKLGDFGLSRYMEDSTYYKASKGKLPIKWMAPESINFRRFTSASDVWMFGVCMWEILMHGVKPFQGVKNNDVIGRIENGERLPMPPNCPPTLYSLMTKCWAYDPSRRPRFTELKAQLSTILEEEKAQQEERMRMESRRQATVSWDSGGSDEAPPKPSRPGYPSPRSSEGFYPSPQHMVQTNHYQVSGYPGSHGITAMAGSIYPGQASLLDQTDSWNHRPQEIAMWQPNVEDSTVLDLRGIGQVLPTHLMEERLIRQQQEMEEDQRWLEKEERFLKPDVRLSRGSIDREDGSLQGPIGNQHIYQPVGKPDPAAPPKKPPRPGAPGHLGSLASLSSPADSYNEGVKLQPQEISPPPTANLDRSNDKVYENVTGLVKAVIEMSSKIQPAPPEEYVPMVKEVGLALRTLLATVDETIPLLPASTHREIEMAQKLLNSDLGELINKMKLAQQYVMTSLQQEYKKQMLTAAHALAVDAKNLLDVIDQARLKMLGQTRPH", "conditions": "at 1 µM"}},
  "data": [
    {"smiles": "CN(C)S(=O)(=O)c1ccc2c(c1)/C(=C/c1cc3c([nH]1)CCCC3)C(=O)N2", "values": [
      {"measurement": "residual activity", "setting": "[1]", "value": 77, "unit": "%"},
      {"measurement": "residual activity", "setting": "[2]", "value": 92, "unit": "%"},
      {"measurement": "residual activity", "setting": "[3]", "value": 94, "unit": "%"},
      {"measurement": "residual activity", "setting": "[4]", "value": 79, "unit": "%"},
      {"measurement": "residual activity", "setting": "[5]", "value": 96, "unit": "%"},
      {"measurement": "residual activity", "setting": "[6]", "value": 85, "unit": "%"},
      {"measurement": "residual activity", "setting": "[7]", "value": 73, "unit": "%"},
      {"measurement": "residual activity", "setting": "[8]", "value": 64, "unit": "%"},
      {"measurement": "residual activity", "setting": "[9]", "value": "120% (inactive)"},
      {"measurement": "residual activity", "setting": "[10]", "value": 94, "unit": "%"},
      {"measurement": "residual activity", "setting": "[11]", "value": 70, "unit": "%"},
      {"measurement": "residual activity", "setting": "[12]", "value": 69, "unit": "%"},
      {"measurement": "residual activity", "setting": "[13]", "value": 88, "unit": "%"},
      {"measurement": "residual activity", "setting": "[14]", "value": 82, "unit": "%"},
      {"measurement": "residual activity", "setting": "[15]", "value": 21, "unit": "%"}
    ]}
  ]
}
